Only some compounds are listed: those with a hit (about 3.4% of all), similar ones and a draw of the others.
PP1 counter – PP1-alpha phosphatase inhibitors, primary screen, counter-screen for PP5 inhibitor project, biochemical, fluorescence, OMFP substrate, single point; Serine/threonine-protein phosphatase PP1-alpha catalytic subunit (Homo sapiens), P62136; purified PP1alpha; inhibition, % at 6.7 µM; hit rate 0.9% among 320,000; AID 2235, 2010;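 active means inhibition above the mean inhibition of all tested compounds plus 3 SD, computed separately for each screening campaign, cut at about 15% in these data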
PAFAH1B2 inh – PAFAH1B2 enzyme inhibitors, primary screen, biochemical, fluorescence polarization, human; Platelet-activating factor acetylhydrolase IB subunit alpha2 (Homo sapiens), P68402; recombinant PAFAH1B2, FP-rhodamine activity probe; inhibition, % at 3.39 µM; hit rate 1.2% among 340,000; AID 492953, 2010;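 active means inhibition above the mean of all tested compounds plus 3 SD, cut at about 24% in these data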
Target sequence (P68402 whole entry, looked up): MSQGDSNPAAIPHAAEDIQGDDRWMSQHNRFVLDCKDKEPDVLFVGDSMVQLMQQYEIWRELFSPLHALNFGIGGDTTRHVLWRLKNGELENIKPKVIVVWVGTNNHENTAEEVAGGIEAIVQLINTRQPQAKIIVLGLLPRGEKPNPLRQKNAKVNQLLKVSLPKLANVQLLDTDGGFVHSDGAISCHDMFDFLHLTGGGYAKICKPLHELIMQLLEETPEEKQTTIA
PAFAH2 inh – PAFAH2 enzyme inhibitors, primary screen, biochemical, fluorescence polarization, human. Platelet-activating factor acetylhydrolase 2, cytoplasmic (Homo sapiens), Q99487. recombinant PAFAH2, FP-rhodamine activity probe. inhibition, % at 3.39 µM. hit rate 0.99% among 340,000;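 active means inhibition above the mean over all tested compounds plus 3 SD, cut at about 30% in these data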;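 further: inhibitors block probe labeling of enzyme so polarization drops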
pPAFAH inh – pPAFAH enzyme inhibitors, primary screen, biochemical, fluorescence polarization, human; hit rate 1.5% among 330,000; recombinant pPAFAH, FP-rhodamine probe fluorescence polarization; Platelet-activating factor acetylhydrolase (Homo sapiens), Q13093; inhibition, % at 3.39 µM;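 active means inhibition above the mean inhibition across the screen plus 3 SD, cut at about 25% in these data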;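 further: inhibitors block binding of the rhodamine activity-based probe so polarization drops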
Target sequence (Q13093 whole entry, looked up): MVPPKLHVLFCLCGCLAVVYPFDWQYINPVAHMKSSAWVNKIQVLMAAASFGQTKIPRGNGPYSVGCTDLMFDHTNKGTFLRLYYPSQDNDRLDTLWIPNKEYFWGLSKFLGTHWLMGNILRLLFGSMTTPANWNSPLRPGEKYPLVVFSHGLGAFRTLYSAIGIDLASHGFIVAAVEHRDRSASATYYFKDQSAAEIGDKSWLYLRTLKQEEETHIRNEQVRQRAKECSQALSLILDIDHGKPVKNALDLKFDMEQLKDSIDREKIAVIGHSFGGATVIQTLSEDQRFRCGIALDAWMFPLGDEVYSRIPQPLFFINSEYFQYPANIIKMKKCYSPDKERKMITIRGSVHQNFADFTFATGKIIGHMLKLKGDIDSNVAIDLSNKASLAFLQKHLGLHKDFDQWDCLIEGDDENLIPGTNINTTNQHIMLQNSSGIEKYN
PAFAH1B3 inh – PAFAH1B3 enzyme inhibitors, primary screen, biochemical, fluorescence polarization, human; Platelet-activating factor acetylhydrolase IB subunit alpha1 (Homo sapiens), Q15102; recombinant PAFAH1B3, FP-rhodamine probe; inhibition, % at 3.39 µM; hit rate 0.28% among 340,000; AID 492972, 2010;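 active means inhibition above the screen-wide average of all tested compounds plus 3 SD, cut at about 25% in these data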
PP5 primary – PP5 phosphatase inhibitors, primary screen, biochemical, fluorescence; purified PP5c, OMFP substrate fluorescence; inhibition, % at 6.7 µM; hit rate 0.18% among 320,000; AID 1987, 2009;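 active means inhibition above the campaign's mean inhibition across all tested compounds plus 3 SD, cut at about 9.5% in these data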
pPAFAH confirm – pPAFAH (PLA2G7) enzyme inhibitors, confirmation, biochemical, fluorescence polarization, human | hit rate 72% among 2,300 | recombinant pPAFAH, FP-Rh probe fluorescence polarization | inhibition, % at 3.39 µM | shares compounds with pPAFAH inh;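 active means mean inhibition of the triplicate above the hit cutoff set for the earlier primary screen, cut at about 25% in these data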
Of the large screens only hits and unclear results are named; the others gave an inactive call (follow-up assays come after a bar, where shown).

O=Cc1cc(N=Nc2ccc(S(=O)(=O)O)cc2)ccc1O	none
Cc1ccc(NC(=O)CSC(C)C(=O)OC(C)C(=O)NC2CCCCC2C)cc1 (stereo not drawn)	none
O=C(NCCc1ccccc1)c1ccc2c(=O)[nH]c3c(C(=O)NCC4CCCO4)sc(=S)n3c2c1 (stereo not drawn)	PAFAH1B2 inh 50, pPAFAH inh 71, PAFAH1B3 inh 30 | pPAFAH confirm 84
NC(=O)c1cc([N+](=O)[O-])ccc1Nc1ccccc1	none
O=C(O)CSc1cc(C(=O)c2cc(F)ccc2O)cn2c(=O)c3c(-c4ccccc4)csc3nc12	PP1 counter 17, pPAFAH inh 53 | pPAFAH confirm 65
Cc1cc(C)nc(N/N=C/C2=C(N3CCOCC3)C(=C\c3ccc(Cl)cc3)/CC2)n1	pPAFAH inh 62 | pPAFAH confirm 98
Oc1ccc2ccccc2c1N=Nc1ccc(F)cc1	none
CCn1nc2cc(C(=O)NCCc3cccs3)ccc2c1OC	pPAFAH inh 50 | pPAFAH confirm inactive
Cc1[nH]n2c(=O)c3c(nc2c1-c1cccc2ccccc12)CCC3	none
COC(=O)c1sccc1NC(=S)N1CCN(C)CC1	none
NC1=CC(=O)C(=O)c2ccccc21	none (no result: PP1 counter, pPAFAH inh, PP5 primary)
CCOc1ccc(NC2=CC(=O)CCC2)cc1	none
Cc1cc([N+](=O)[O-])cc2c1NC(c1ccccn1)C1CC=CC21 (stereo not drawn)	none
COc1ccc2nc(C)cc(N3CCN(c4ccccc4)CC3)c2c1	none
Cc1ccc(N=Nc2c(O)[nH]c(=O)[nH]c2=O)cc1S(=O)(=O)Nc1ccc(Br)cc1	pPAFAH inh 76 (no result: PP1 counter, PP5 primary) | pPAFAH confirm inactive
c1ccc2sc(NC3=NCN(CC4CCCO4)CN3)nc2c1 (stereo not drawn)	none
CCOc1ccc(-c2noc(CCC(N)=O)n2)cc1OCC	none
COC(=O)CSc1nc2cc3c(cc2cc1C#N)OCO3	none
S=C(Nc1ccc(N2CCOCC2)cc1)Nc1ccc2nc(-c3ccco3)c(-c3ccco3)nc2c1	pPAFAH inh 43 | pPAFAH confirm inactive
Cc1cc(C(=O)CSc2nc(N)cc(=O)[nH]2)c(C)n1CCc1ccc(F)cc1	pPAFAH inh 61 | pPAFAH confirm 62
COc1ccc(C(=S)N2CCOCC2)cc1OC(=O)c1ccccc1Cl	none
O=C(COc1ccc(Br)cc1)Nc1ccccc1N1CCCC1	pPAFAH inh 59 | pPAFAH confirm inactive
Cc1cc(S(=O)(=O)Nc2ccc(C(=O)NCC3(N(C)C)CCCCC3)cc2)ccc1F	none
O=C(Nc1cc2c(cc1Br)OCCO2)c1cccnc1	none
CCN=c1scc(C)n1/N=C/c1cc(Br)c(O)c(Br)c1	pPAFAH inh 41 | pPAFAH confirm 25
S=c1[nH]nc(-c2cc3c(s2)-c2ccccc2CC3)o1	pPAFAH inh 38 | pPAFAH confirm 62
O=C(O)Cc1ccc(N=Nc2c(O)c(C(=O)O)cc3ccccc23)cc1	pPAFAH inh 67 | pPAFAH confirm 34
CCNC(=O)/C(C#N)=C/c1c(N2CCN(c3ccccc3)CC2)nc2c(C)cccn2c1=O	none
O=S(=O)(Cc1ccccc1)N1CCc2ccccc2C1	none
Cc1cc(=O)oc2c3c(cc(OCC(=O)NCCC(=O)O)c12)OC(C)(C)CC3	none (no result: PP1 counter, pPAFAH inh, PP5 primary)
NC1=NC(=O)/C(=C/c2cc(Br)c(O)c(Br)c2)S1	pPAFAH inh 48, PAFAH1B3 inh 34 | pPAFAH confirm 42
O=C(O)CC(C(=O)O)N1C(=O)/C(=C/C=C/c2ccco2)SC1=S (stereo not drawn)	pPAFAH inh 68 | pPAFAH confirm inactive
Cc1ccc(C(C)C)c(OCc2ccc(C(=O)N/N=C/c3ccc(O)c(O)c3)cc2)c1	pPAFAH inh 61, PAFAH1B3 inh 34 | pPAFAH confirm 84
COc1cccc(/C=N/NC(=O)c2cc3c(OC)cccc3[nH]2)c1OC	none
Cc1ccc(S(=O)(=O)NNC(=O)C2CCCCC2)cc1	none
Cc1cc(C(=O)CSc2nc(N)cc(=O)[nH]2)c(C)n1-c1ccc(OC(F)F)cc1	pPAFAH inh 60 | pPAFAH confirm 71
CCN1/C(=C/C=C/c2oc3ccc(-c4ccccc4)cc3[n+]2CC)Oc2ccc(-c3ccccc3)cc21	PAFAH1B2 inh 26, pPAFAH inh 59 | pPAFAH confirm inactive
CCOC(=O)Cc1c(C)nc2c(-c3ccccc3)c[nH]n2c1=O	none
CCOc1ccc(NS(=O)(=O)c2ccc(C(=O)NCC3(N(C)C)CCCCC3)cc2)cc1	pPAFAH inh 52 | pPAFAH confirm 45
Cc1cccc(/C=C/C(=O)c2cc(Br)ccc(=O)c2O)c1	PP1 counter 18, PAFAH2 inh 34, pPAFAH inh 50 | pPAFAH confirm inactive
CSc1ccccc1NC(=O)C1CC(c2ccccc2Cl)=NO1 (stereo not drawn)	none
CCCCCn1c(SCC2CCCO2)nc2cc(C(=O)N3CCC(C(N)=O)CC3)ccc2c1=O (stereo not drawn)	pPAFAH inh 42 | pPAFAH confirm inactive
CC1=CC(C)(C)NC(=S)N1c1ccccc1C	none
Cc1cc2c(cc(C(=O)OC(C(=O)NCC3CCCO3)C(C)C)n2C)o1 (stereo not drawn)	none
Cc1ccc(NC(=O)c2cc(S(=O)(=O)N3CCCCC3)cs2)cc1	none
CCc1ccc(NC(=O)Nc2ccc3c(c2)N(C)C(=O)CS3)cc1	pPAFAH inh 37 | pPAFAH confirm inactive
COCCN=c1scc(-c2cccs2)n1/N=C/c1ccc(O)c(O)c1O	pPAFAH inh 44 | pPAFAH confirm 75
O=C(O)c1[nH]c2ccccc2c1-c1ccccc1	none
O=C(N/N=C/c1ccc(O)c(O)c1)c1ccc(CSc2cccc3cccnc23)cc1	pPAFAH inh 69 | pPAFAH confirm 86
O=C(Nc1ccc(-c2csc(Nc3ccc(Cl)cc3)n2)cc1)c1cccc(C(F)(F)F)c1	pPAFAH inh 44 (no result: PAFAH1B2 inh, PAFAH2 inh, PAFAH1B3 inh) | pPAFAH confirm inactive
CCOC(=O)N1CCN(C(=O)c2ccc3c(=O)n4c(nc3c2)CCCCC4)CC1	pPAFAH inh 56 (no result: PAFAH1B2 inh, PAFAH2 inh, PAFAH1B3 inh) | pPAFAH confirm inactive
S=C(Nc1cccnc1)N1CCCCC1	none
C=CCSc1nc2sc3c(c2c(=O)[nH]1)CCC3	none
Cc1nn(-c2cccc(C(F)(F)F)c2)c(Cl)c1/C=N/Nc1cccc(C(=O)O)c1	pPAFAH inh 35 | pPAFAH confirm 35
NS(=O)(=O)c1cccc(NC(=O)c2cccc(-c3ccc(O)cc3)c2)c1	none
CCN1CCN(C(=S)Nc2ccsc2C(=O)OC)CC1	pPAFAH inh 60 | pPAFAH confirm inactive
NC1=NC(=O)/C(=C/c2ccc(Br)cc2)S1	none
O=C(Oc1c(CN2CCOCC2)cc(Cl)c2cccnc12)c1ccc(F)cc1	none
CC(=O)C1=C(O)C(=O)N(c2ccc(O)cc2)C1c1cccc(F)c1 (stereo not drawn)	none

Screening data deposited in PubChem by The Scripps Research Institute Molecular Screening Center.
